# “And” between values parts separate entries of the source, which are not always exact repeats. Identical values can stand only once. The campaign covered roughly 340,000 compounds. About 2,100 (0.62%) were called active. Not all results are given here. Entries with a potency or affinity are not part of this list. A number with no mark means an inactive call.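 How the source made its calls: active means first-screen hits whose inhibition reached a set limit at any dose in the follow-up dose series; inconclusive means inhibition above the set first-screen limit but never retested; inactive means the rest.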
# Molecular target: Rac GTPase-activating protein 1 (Homo sapiens) (UniProt Q9H0H5)
# Sequence (Q9H0H5 whole entry, looked up): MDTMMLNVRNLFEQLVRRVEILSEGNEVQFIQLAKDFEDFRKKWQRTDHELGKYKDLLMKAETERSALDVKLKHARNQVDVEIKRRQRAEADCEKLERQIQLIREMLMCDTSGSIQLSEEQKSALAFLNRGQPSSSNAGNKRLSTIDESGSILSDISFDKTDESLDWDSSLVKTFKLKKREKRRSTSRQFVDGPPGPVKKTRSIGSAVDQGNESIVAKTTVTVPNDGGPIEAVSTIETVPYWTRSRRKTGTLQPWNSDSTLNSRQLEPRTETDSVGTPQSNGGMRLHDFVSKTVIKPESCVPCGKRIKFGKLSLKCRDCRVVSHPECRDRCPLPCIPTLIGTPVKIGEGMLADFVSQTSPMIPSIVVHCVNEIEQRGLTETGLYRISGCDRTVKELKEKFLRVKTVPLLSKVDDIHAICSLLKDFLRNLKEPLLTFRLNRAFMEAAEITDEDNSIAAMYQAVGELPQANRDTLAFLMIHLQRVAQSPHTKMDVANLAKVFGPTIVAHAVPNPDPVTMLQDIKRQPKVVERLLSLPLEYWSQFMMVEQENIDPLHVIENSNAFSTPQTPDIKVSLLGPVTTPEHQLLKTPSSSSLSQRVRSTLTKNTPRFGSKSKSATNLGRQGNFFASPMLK
# Assay: MgcRacGAP GTPase-activating activity inhibitors, confirmation, biochemical, ADP Hunter fluorescence, primary and confirmatory (AID 624330);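 further: fluorescence reports GDP produced by GAP-driven GTP hydrolysis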
# Conditions: MgcRacGAP-stimulated Rac1 GTP hydrolysis, at 30 µM, hits give high values, GST-tagged Rac1 F28L mutant substrate
row,Structure (SMILES),inhibition
1,N#Cc1ccc(-c2csc(NC(=O)c3ccc(N4C(=O)CCC4=O)cc3)n2)cc1,6.12%
2,CCCCOc1ccc(/C=c2\sc3ncnn3c2=O)cc1,8.68%
3,O=c1/c(=C/c2cccc3ccccc23)sc2ncnn12,17.9%
4,CN1CCN(C(=O)CN(C)S(=O)(=O)c2cc(Cl)ccc2Cl)CC1,1.86%
5,O=C(CNCc1ccco1)Nc1ccccc1-n1cccc1,12.8%
6,COc1ccccc1CNCC(=O)Nc1ccc(C(F)(F)F)cc1,25%
7,COc1ccccc1CNCC(=O)Nc1ccc(C#N)cc1,31.8%
8,COc1ccccc1CNC(=O)Cc1ccc(C)cc1,4.63%
9,COc1ccccc1CNCc1ccc(C)cc1,7.48%
10,O=C1CN(C(=O)CNCc2ccccc2)c2ccccc2N1,23.4%
11,COc1ccc(CNCC(=O)Nc2ccccc2-n2cccc2)cc1,36.5%
12,COc1ccccc1CNC(=O)CNC(=O)N1CC(=O)Nc2ccccc21,10.5%
13,O=CNc1ccccc1Oc1ccccc1,8.55%
14,Cc1ccc(N(C(=O)c2snc(C(N)=O)c2N)C(C(=O)NC2CCCC2)c2ccc(C)o2)cc1 (configuration not stated),2.21%
15,CC(=O)c1ccc(NC(=O)CSc2nnc(C3CC3)n2C)cc1,-6.69%
16,O=C(CSc1cn(CCNC(=O)c2ccc3ccccc3c2)c2ccccc12)NCc1ccco1,11.1%
17,CC(C)C(=O)Nc1ccc2c(c1)nc1n2CCSC1,5.79%
18,CC1CCN(CC(O)COc2ccc(OCC(O)CN3CCC(C)CC3)cc2)CC1 (configuration not stated),15.7%
19,Cc1ccccc1OCC(O)CN1CCC(C)CC1 (configuration not stated),8.53%
20,Cn1ccnc1C(=O)c1cc(SCC(=O)N2CCOCC2)nc2ccccc12,-0.39%
21,S=C1SC2(CCCCCC2)NC2=C1CCCCC2,8.68%
22,CCOC(=O)CCSc1nc(C)c2cc(C)ccc2n1,5.59%
23,Cc1ccc(Oc2coc3cc(OC(=O)c4cccs4)ccc3c2=O)cc1,1.09%
24,Cc1c(O)ccc2c(=O)c(Oc3ccccc3)coc12,9.78%
25,CC1NC(=O)c2cc3ccccc3cc2-n2c1nc1cc(Cl)ccc1c2=O (configuration not stated),9.82%

row,Structure (SMILES),inhibition
1,CC(Oc1ccc(Cl)cc1)C(=O)Nc1ccccc1N1CCOCC1 (configuration not stated),2.3%
2,CCN1/C(=C2/SC(=S)NC2=O)Sc2ccccc21,1.71%
3,NN1C(=O)/C(=C2/Sc3ccccc3N2CCCS(=O)(=O)O)SC1=S,12.5%
4,CCOC(=O)N1CCN(S(=O)(=O)c2c(C)nc3sccn3c2=O)CC1,8.06%
5,O=C1/C(=C\c2ccc([N+](=O)[O-])cc2)CCc2ccccc21,2.14%
6,COc1ccc(C=C2CS(=O)(=O)CC(=Cc3ccc(OC)cc3)C2=O)cc1,8.37%
7,O=[N+]([O-])c1ccc(N2CCN(S(=O)(=O)c3ccc(Cl)c(Cl)c3)CC2)cc1NCCN1CCOCC1,-6.11%
8,COc1ccc2o/c(=N\O)c(C(=O)Nc3ccc(C)cc3)cc2c1,6.76%
9,COc1ccccc1NC(=O)c1cc2ccc(O)cc2o/c1=N\O,16.6%
10,CCOC(=O)C1=CN(Cc2cccc(-c3ccc(F)cc3)c2)S(=O)(=O)N(C)C1C (configuration not stated),8.9%
11,Cc1cc(C)nc(Nc2ccc(Cl)cc2C)n1,4.71%
12,Cc1nc2sc(C(c3cccs3)N3CCC4(CC3)OCCO4)c(O)n2n1 (configuration not stated),1.65%
13,Cc1cc(C)c2ccc(=O)n(CC(=O)N/N=C/c3ccccc3Cl)c2n1,5.91%
14,COc1cc2[nH]c3ccccc3c2cc1C,-5.8%
15,Cc1ccc(C)c2c1[nH]c1ccccc12,10.6%
16,Cc1ccc(C(C)C)c(OC/C(O)=C(\C#N)c2nc3ccccc3[nH]2)c1,6.88%
17,CC1(C)C(c2ccccc2)=[N+]([O-])C2(CCCCC2=O)N1O (configuration not stated),1.13%
18,CCOC(=O)C1CCN(S(=O)(=O)CCNC(=O)c2ccc(F)cc2)CC1,6.46%
19,O=S(=O)(O)c1cccc2c(N=Nc3ccc(O)c4ncccc34)cccc12,18.4%
20,O=S(=O)(O)c1cc(O)ccc1O,4.04%
21,O=[N+]([O-])c1ccc(N=Nc2ccc(O)cc2O)cc1,7.64%
22,Oc1ccc(N=Nc2ccc(Br)cc2)c(O)c1,12.2%
23,O=C(Cc1ccc(F)cc1)NC(Cc1c[nH]c2ccccc12)C(=O)O (configuration not stated),-3.39%
24,Cc1c(Cl)cnc(NC(=O)CSc2nnnn2C)c1Cl,3.41%
25,CC(=O)c1ccc2c(c1)N(CCCN(C)C)c1ccccc1S2,12.4%

row,Structure (SMILES),inhibition
1,CN1CCN(CCCN2c3ccccc3Sc3ccc(C(F)(F)F)cc32)CC1,7.89% and 12.7% and 6.18%
2,OCCN1CCN(CCCN2c3ccccc3Sc3ccc(Cl)cc32)CC1,31.9%
3,CN(C)CCCN1c2ccccc2Sc2ccc(Cl)cc21,22% and 17.9%
4,CNc1ccc(/C=C/C(=O)c2cccc3ccccc23)cc1[N+](=O)[O-],1.28%
5,CCN(C(=O)COC(=O)/C=C/c1c(C)nn(-c2ccccc2)c1C)C1CCS(=O)(=O)C1 (configuration not stated),5.67%
6,CC(=O)c1ccc(NC(=O)CN2CCN(c3ccccc3)CC2)cc1,5.48%
7,CC[C@H](C)NC(=O)CCCCCn1c(=S)[nH]c2c([nH]c3ccc(OC)cc32)c1=O,3.32%
8,COc1ccc2[nH]c3c(=O)n(Cc4ccc(C(=O)N5CCCC5)cc4)c(=S)[nH]c3c2c1,4.08%
9,COc1ccc2[nH]c3c(=O)n(CCCCC(=O)N4CCCC4)c(=S)[nH]c3c2c1,23.1%
10,COc1ccc2[nH]c3c(=O)n(Cc4ccc(C(=O)N5CCCCCC5)cc4)c(=S)[nH]c3c2c1,6.08%
11,CC(C)(CO)CNC(=O)CCc1nnc(-c2ccc(-c3ccccc3)cc2)o1,9.2%
12,CC(OC(=O)c1ccc(-c2ccc(O)cc2)cc1)C(=O)NC1CCCCC1C (configuration not stated),8.27%
13,CC(C)CN1CCC(Oc2cccc(C(=O)NCCc3ccccc3)c2)CC1,11.2%
14,CC(=O)c1sc(NC(=O)c2cccc(N3C(=O)CCC3=O)c2)nc1-c1ccccc1,2.55%
15,C[C@@H]1CN([C@@H](C)CO)C(=O)CCCn2nncc2CO[C@H]1CN(C)S(=O)(=O)c1ccc2c(c1)OCCCO2,7.05%
16,Cc1ccc([C@@H]2C[C@H]3[C@@H](CN2S(=O)(=O)c2ccc(Cl)cc2)C(=O)C[C@@H](c2ccccc2)N3S(=O)(=O)c2ccc(C)cc2)cc1,17.6%
17,Cc1ccc(C2/C=C\CC(NC(=O)OCC3c4ccccc4-c4ccccc43)CC(=O)N2Cc2ccccc2)cc1 (configuration not stated),7.21%
18,Cc1c(-c2ccccc2)cn2c1-c1ccc(C)n1CC2,5.62%
19,CCCC1=[N+](CC(C)=O)CCn2c(C)ccc21,-4.62%
20,COc1cc2c(cc1NC(=O)CSc1nc3cc(Cl)ccc3s1)oc1ccccc12,5.98%
21,CCc1ccc(-c2nn(Cc3ccccc3)cc2C(=O)NCC2CCCO2)cc1 (configuration not stated),0.77%
22,CC(=O)Nc1ccc(/C=N/NC(=O)c2cc(-c3ccco3)nc3ccccc23)cc1,6.26%
23,O=C(N/N=C/c1cccc(F)c1)c1cc(-c2ccco2)nc2ccccc12,7.31%
24,CSc1nc(C)c(C(=O)C[n+]2ccccc2)cc1C#N,5.97%
25,FC(F)(F)c1cccc(N2CCN(Cc3ccoc3)CC2)c1,9.97%

row,Structure (SMILES),inhibition
1,COc1ccc(-n2c(=S)[nH]c3cc(C(=O)O)ccc3c2=O)cc1,1.88%
2,COc1ccc(N=Nc2ccc(N)nc2N)cc1,18.6%
3,COc1cc(S(N)(=O)=O)c(OC)cc1N,7.46%
4,COc1ccc(C(=O)c2ccc(OC)c(N)c2)cc1N,4.59%
5,Cc1ccc(N=Nc2ccc(N)cc2C)c(S(N)(=O)=O)c1,13.8%
6,Cc1cc(N=Nc2c(O)c3ccccc3[nH]c2=O)ccc1N=Nc1ccc(C(=O)N(C)C)cc1,6.51%
7,COc1ccc(OC)c(N)c1,18.5%
8,CCCNS(=O)(=O)c1ccc(CCC(=O)NCCc2ccc(OC)c(OC)c2)cc1,1.4%
9,NC(N)=NC1=NC(=O)/C(=C/c2ccccc2-n2cccn2)S1,10.9%
10,CC1(C)CC(=O)C(C=Nc2ccc(NC3=C(C#N)C(=O)CC(C)(C)C3)cc2)=C(O)C1,7.44%
11,CC(/C=N/O)Cc1ccc2c(c1)OCO2 (configuration not stated),2.11%
12,COc1ccc(C2C(C(=O)NCc3ccco3)c3ccccc3C(=O)N2C)cc1 (configuration not stated),0.04%
13,CC1=C(C(=O)N(C)C)CC(CC(=O)NC2CCCC2)C(=O)N1CCC1=CCCCC1 (configuration not stated),14.5%
14,O=C(CNC(=O)c1ccccc1Br)N/N=C/c1cccs1,0.32%
15,COc1ccc(CNCc2ccc3ccccc3c2)c(OC)c1,28.9%
16,CCn1c2ccccc2c2cc(CNCCCN3CCOCC3)ccc21,20.3%
17,CCn1c2ccccc2c2cc(CC(N)=O)ccc21,8.07%
18,COc1cccc(CNCc2ccc(OC)cc2OC)c1,22.9%
19,CCn1c2ccccc2c2cc(NC(C)=O)ccc21,6.13%
20,CCn1c2ccccc2c(=O)c2ccccc21,5.08%
21,CCCC(=O)Nc1ccc2c(c1)c1ccccc1n2CC,10.5%
22,CCn1c2ccccc2c2cc(NC(=O)CC(C)=O)ccc21,8.51%
